The text below walks through data of PubChem BioAssay (NCATS).

SMILES strings stand for the structures. Records with an inconclusive call do not appear. Calls of active or inactive are those of the source. Calls come from the whole dose curve; as a rule, active = well fitted curve in the direction sought with a large enough effect; inconclusive = small, poorly fitted or top-dose-only effect, or another doubt; inactive = no such curve, though single readings can be large; an effect the other way counts as inactive or inconclusive.

Chain of D(1A) dopamine receptor (Homo sapiens) (P21728 whole entry, looked up): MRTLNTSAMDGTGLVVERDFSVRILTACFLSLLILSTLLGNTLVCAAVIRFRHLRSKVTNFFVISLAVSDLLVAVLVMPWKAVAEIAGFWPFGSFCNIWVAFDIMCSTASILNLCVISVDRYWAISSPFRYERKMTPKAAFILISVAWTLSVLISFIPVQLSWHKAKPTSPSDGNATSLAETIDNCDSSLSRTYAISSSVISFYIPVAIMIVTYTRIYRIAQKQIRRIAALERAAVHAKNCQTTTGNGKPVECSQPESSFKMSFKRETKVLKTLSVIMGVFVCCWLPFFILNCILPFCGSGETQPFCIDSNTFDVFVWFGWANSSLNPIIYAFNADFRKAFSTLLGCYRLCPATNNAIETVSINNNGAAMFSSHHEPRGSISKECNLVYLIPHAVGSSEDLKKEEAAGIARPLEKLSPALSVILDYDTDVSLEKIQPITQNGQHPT
Chain of Methanococcus maripaludis chaperonin (MmCpn) (Q6LX38 1-543): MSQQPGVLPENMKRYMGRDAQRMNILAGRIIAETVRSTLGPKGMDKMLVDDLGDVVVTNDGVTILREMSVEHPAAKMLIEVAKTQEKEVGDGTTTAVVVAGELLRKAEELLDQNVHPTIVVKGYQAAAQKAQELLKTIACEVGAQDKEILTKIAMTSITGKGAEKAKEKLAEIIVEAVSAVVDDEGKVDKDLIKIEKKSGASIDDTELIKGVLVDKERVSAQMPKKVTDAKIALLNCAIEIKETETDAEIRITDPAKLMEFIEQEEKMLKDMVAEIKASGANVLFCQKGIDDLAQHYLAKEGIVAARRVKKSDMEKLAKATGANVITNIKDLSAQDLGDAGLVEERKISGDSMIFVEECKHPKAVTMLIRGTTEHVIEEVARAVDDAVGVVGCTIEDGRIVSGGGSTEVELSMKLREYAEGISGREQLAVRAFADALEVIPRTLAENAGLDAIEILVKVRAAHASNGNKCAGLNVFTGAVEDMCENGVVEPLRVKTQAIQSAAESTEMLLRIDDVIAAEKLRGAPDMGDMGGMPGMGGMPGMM
Chain of Transient receptor potential cation channel subfamily V member 1 (Homo sapiens) (Q8NER1 whole entry, looked up): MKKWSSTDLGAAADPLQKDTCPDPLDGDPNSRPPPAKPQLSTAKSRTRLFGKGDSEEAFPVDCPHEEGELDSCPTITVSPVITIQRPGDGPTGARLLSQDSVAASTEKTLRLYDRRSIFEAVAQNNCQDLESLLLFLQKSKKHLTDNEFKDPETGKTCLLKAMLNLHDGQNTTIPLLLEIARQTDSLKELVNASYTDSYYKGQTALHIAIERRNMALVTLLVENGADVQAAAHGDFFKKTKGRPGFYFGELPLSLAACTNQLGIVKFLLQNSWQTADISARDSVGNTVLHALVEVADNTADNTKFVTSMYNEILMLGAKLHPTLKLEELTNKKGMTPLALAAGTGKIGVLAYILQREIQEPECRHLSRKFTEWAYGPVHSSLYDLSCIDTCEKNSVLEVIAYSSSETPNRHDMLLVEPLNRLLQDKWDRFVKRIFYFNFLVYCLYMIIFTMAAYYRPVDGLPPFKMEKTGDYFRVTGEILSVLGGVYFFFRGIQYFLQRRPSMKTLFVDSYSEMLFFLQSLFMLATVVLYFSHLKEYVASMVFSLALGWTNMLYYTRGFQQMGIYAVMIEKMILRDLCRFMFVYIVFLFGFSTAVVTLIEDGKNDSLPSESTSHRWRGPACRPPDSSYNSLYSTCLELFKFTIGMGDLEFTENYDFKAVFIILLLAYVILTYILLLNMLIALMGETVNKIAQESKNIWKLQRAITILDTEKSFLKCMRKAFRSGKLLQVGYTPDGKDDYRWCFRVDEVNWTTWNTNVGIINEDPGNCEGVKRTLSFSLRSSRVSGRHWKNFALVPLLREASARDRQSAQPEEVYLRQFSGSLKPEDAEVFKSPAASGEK

The first assay concerns the target Methanococcus maripaludis chaperonin (MmCpn) (UniProt Q6LX38). Nature of the assay: High-Throughput Screening for Modulators of Cytosolic Chaperonin Activity: MmCpn Primary Screen (AID 488978).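 Note: 50 nM MmCpn enzyme hydrolysing 30 µM ATP at 37 °C; 0% is about no effect.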 Particulars: Purified MmCpn ATPase activity, ADP HTRF detection, 10 min; series mostly up to 76.9 µM; activity change, negative = inhibition: at the top concentration. The procedure, abridged:
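Measures ATPase turnover of the M. maripaludis chaperonin (50 nM final) against 30 uM ATP over 10 min at 37C, with compound added 5 min beforehand at room temperature. ADP is quantified by HTRF immunodetection.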
(Time-resolved FRET reads energy transfer from a long-lived donor to a nearby acceptor.)
On to `CC(C)NCC(O)c1ccc(NS(C)(=O)=O)cc1` (centres undefined), for which the “activity change, negative = inhibition” value is 0.181% (inactive).

With `COc1cc2nc(N3CCCN(C)CC3)nc(NC3CCN(Cc4ccccc4)CC3)c2cc1OC`, the “activity change, negative = inhibition” value was -3.68% (inactive).

Take `N[C@@H](Cc1ccc(O)c(O)c1)C(=O)O`: the “activity change, negative = inhibition” value is 1.11% (inactive).

Take `CCCCS(=N)(=O)CCC(N)C(=O)O` (centres undefined): the “activity change, negative = inhibition” value is -0.305% (inactive).

As for `CCN(CC)CCn1c(=O)c(Cc2ccc(OC)cc2)nc2ccccc21`, the “activity change, negative = inhibition” value is -1.28% (inactive).

With `OCc1ccc(-c2nn(Cc3ccccc3)c3ccccc23)o1`, the “activity change, negative = inhibition” value was -3.6% (inactive).

Consider `Nc1nc(N)c2nc(CNc3ccc(C(=O)NC(CCC(=O)O)C(=O)O)cc3)cnc2n1` (centres undefined), for which the “activity change, negative = inhibition” value was -3.86% (inactive).

Consider `CC1=C(C(=O)O)N2C(=O)[C@@H](NC(=O)C(N)c3ccccc3)[C@H]2SC1` (some centres undefined), for which the “activity change, negative = inhibition” value is 0.415% (inactive).

As for `CCN1CCCC1CNC(=O)c1cc(S(N)(=O)=O)ccc1OC` (centres undefined), the “activity change, negative = inhibition” value is 0.166% (inactive).

As to `O=C(O)C1CCCN(CCC=C(c2ccccc2)c2ccccc2)C1` (centres undefined), the “activity change, negative = inhibition” value was 2.34% (inactive).

Take `NC(=O)c1cccc(N)c1`: the “activity change, negative = inhibition” value is 1.56% (inactive).

Consider `CC1CC2C3CCC4=CC(=O)C=C[C@]4(C)[C@@]3(F)[C@@H](O)C[C@]2(C)[C@@]1(O)C(=O)CO` (some centres undefined), for which the “activity change, negative = inhibition” value was 1.12% (inactive).

`NC(=O)c1ccc2[nH]ccc2c1`: the “activity change, negative = inhibition” value was 2.57% (inactive).

Consider `COc1cc2ncnc(Nc3cccc(Cl)c3)c2cc1OC`, for which the “activity change, negative = inhibition” value is -3.2% (inactive).

As to `CC(=O)[C@H]1CC[C@H]2[C@@H]3CCC4=CC(=O)CC[C@]4(C)[C@H]3CC[C@]12C`, the “activity change, negative = inhibition” value was -0.525% (inactive).

`CCN(CC)CC#CCOC(=O)C(O)(c1ccccc1)C1CCCCC1` (centres undefined): the “activity change, negative = inhibition” value was 0.652% (inactive).

The next assay deals with Transient receptor potential cation channel subfamily V member 1 (Homo sapiens) (UniProt Q8NER1). Nature of the assay: HTS Assay for Compounds that Act as Enhancers of the Vanilloid Receptor 1 (AID 488979). Note: 0% is about no effect. Particulars: TRPV1-expressing cells, enhancer of channel activity, stimulated with capsaicin at EC20; series mostly up to 41.7 µM; activity change, positive = enhancement: at the top concentration. The procedure, abridged:
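Calcium influx kinetics via Fluo-8 (480/520 nm) in TRPV1-expressing cells, 2000/well cultured overnight at 35.5C. Compound-alone read 3 min (agonist phase), followed by EC20 capsaicin challenge for 2 min (enhancer phase).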
For `CC(C)NCC(O)c1ccc(NS(C)(=O)=O)cc1` (centres undefined), the “activity change, positive = enhancement” value is 4.44% (inactive).

In the case of `Cc1ccc(S(=O)(=O)N[C@@H](Cc2ccccc2)C(=O)CCl)cc1`, the “activity change, positive = enhancement” value was 11.1% (inactive).

With `CCCCS(=N)(=O)CCC(N)C(=O)O` (centres undefined), the “activity change, positive = enhancement” value is 4.34% (inactive).

For the compound `OCc1ccc(-c2nn(Cc3ccccc3)c3ccccc23)o1`, the “activity change, positive = enhancement” value is 16.4% (inactive).

For the compound `Nc1nc(N)c2nc(CNc3ccc(C(=O)NC(CCC(=O)O)C(=O)O)cc3)cnc2n1` (centres undefined), the “activity change, positive = enhancement” value is -3.99% (inactive).

`CC1=C(C(=O)O)N2C(=O)[C@@H](NC(=O)C(N)c3ccccc3)[C@H]2SC1` (some centres undefined): the “activity change, positive = enhancement” value is 7.15% (inactive).

Take `CCN1CCCC1CNC(=O)c1cc(S(N)(=O)=O)ccc1OC` (centres undefined): the “activity change, positive = enhancement” value is -8.97% (inactive).

On to `O=C(O)C1CCCN(CCC=C(c2ccccc2)c2ccccc2)C1` (centres undefined), for which the “activity change, positive = enhancement” value is 1.71% (inactive).

For the compound `NC(=O)c1cccc(N)c1`, the “activity change, positive = enhancement” value was 2.74% (inactive).

For `COc1cc2ncnc(Nc3cccc(Cl)c3)c2cc1OC`, the “activity change, positive = enhancement” value was -8.87% (inactive).

For the compound `CC(=O)[C@H]1CC[C@H]2[C@@H]3CCC4=CC(=O)CC[C@]4(C)[C@H]3CC[C@]12C`, the “activity change, positive = enhancement” value was -3.59% (inactive).

Regarding `CC(C)(C)NC(=O)[C@H]1CC[C@H]2[C@@H]3CC[C@H]4NC(=O)C=C[C@]4(C)[C@H]3CC[C@]12C`, the “activity change, positive = enhancement” value is -4.57% (inactive).

For `CCN(CC)CC#CCOC(=O)C(O)(c1ccccc1)C1CCCCC1` (centres undefined), the “activity change, positive = enhancement” value was -11% (inactive).

A further assay addresses D(1A) dopamine receptor (Homo sapiens) (UniProt P21728). Nature of the assay: HTS Assay for Allosteric Agonists of the Human D1 Dopamine Receptor: Primary Screen for Potentiators (AID 488982). Note: 0% is about no effect. Particulars: HEK293 T-REx D1 inducible cells, calcium flux, kinetic fluorescence; series mostly up to 8.37 µM; activity, positive = potentiation: at the top concentration. The procedure, abridged:
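Calcium flux in an inducible, force-coupled HEK293 Trex D1 line (overnight at 30 C): agonist mode is the 180 s kinetic read after compound; potentiator mode is the following 180 s read after dopamine at EC20.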
In general terms: A change in cytosolic calcium serves as a functional read-out for many receptors and channels.
Consider `CC(C)NCC(O)c1ccc(NS(C)(=O)=O)cc1` (centres undefined), for which the “activity, positive = potentiation” value was 0.117% (inactive).

For `COc1cc2nc(N3CCCN(C)CC3)nc(NC3CCN(Cc4ccccc4)CC3)c2cc1OC`, the “activity, positive = potentiation” value is 2.38% (inactive).

Take `Cc1ccc(S(=O)(=O)N[C@@H](Cc2ccccc2)C(=O)CCl)cc1`: the “activity, positive = potentiation” value was -20.4% (inactive).

In the case of `N[C@@H](Cc1ccc(O)c(O)c1)C(=O)O`, the “activity, positive = potentiation” value is 23.9% (inactive).

As to `CCCCS(=N)(=O)CCC(N)C(=O)O` (centres undefined), the “activity, positive = potentiation” value was -15.1% (inactive).

As for `CCN(CC)CCn1c(=O)c(Cc2ccc(OC)cc2)nc2ccccc21`, the “activity, positive = potentiation” value was 23.5% (inactive).

Regarding `OCc1ccc(-c2nn(Cc3ccccc3)c3ccccc23)o1`, the “activity, positive = potentiation” value is 25.2% (inactive).

`Nc1nc(N)c2nc(CNc3ccc(C(=O)NC(CCC(=O)O)C(=O)O)cc3)cnc2n1` (centres undefined): the “activity, positive = potentiation” value is 19.6% (inactive).

In the case of `CC1=C(C(=O)O)N2C(=O)[C@@H](NC(=O)C(N)c3ccccc3)[C@H]2SC1` (some centres undefined), the “activity, positive = potentiation” value is 36.3% (inactive).

Take `CCN1CCCC1CNC(=O)c1cc(S(N)(=O)=O)ccc1OC` (centres undefined): the “activity, positive = potentiation” value was -70.2% (inactive).

On to `O=C(O)C1CCCN(CCC=C(c2ccccc2)c2ccccc2)C1` (centres undefined), for which the “activity, positive = potentiation” value is -7.21% (inactive).

Turning to `NC(=O)c1cccc(N)c1`, the “activity, positive = potentiation” value is 25% (inactive).

For `CC1CC2C3CCC4=CC(=O)C=C[C@]4(C)[C@@]3(F)[C@@H](O)C[C@]2(C)[C@@]1(O)C(=O)CO` (some centres undefined), the “activity, positive = potentiation” value is 15.8% (inactive).

With `NC(=O)c1ccc2[nH]ccc2c1`, the “activity, positive = potentiation” value was 22% (inactive).

Turning to `COc1cc2ncnc(Nc3cccc(Cl)c3)c2cc1OC`, the “activity, positive = potentiation” value was 10.7% (inactive).

`CC(=O)[C@H]1CC[C@H]2[C@@H]3CCC4=CC(=O)CC[C@]4(C)[C@H]3CC[C@]12C`: the “activity, positive = potentiation” value is 16.1% (inactive).

The next assay shares this target. Nature of the assay: HTS Assay for Allosteric Agonists of the Human D1 Dopamine Receptor: Primary Screen for Antagonists (AID 488983).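 Note: calcium flux response to an EC80 dopamine challenge measured with no-wash dye; % is set by controls: 0 for no effect and ±100 for the full control effect; nearly all actives have a fitted effect of over 65% in size.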 Particulars: D1 receptor cell assay, antagonist mode, qHTS titration; series mostly up to 41.8 µM; activity change, negative = inhibition: at the top concentration. In a few lines:
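Calcium flux readout, no-wash dye, inducible HEK293 T-REx D1 line (force-coupled). Compound added after 10 s baseline, 180 s kinetic read; then dopamine at EC80, further 180 s read.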
`CC(C)NCC(O)c1ccc(NS(C)(=O)=O)cc1` (centres undefined): the “activity change, negative = inhibition” value was 11.2% (inactive).

Consider `COc1cc2nc(N3CCCN(C)CC3)nc(NC3CCN(Cc4ccccc4)CC3)c2cc1OC`, for which the “activity change, negative = inhibition” value is -16.1% (inactive).

As to `N[C@@H](Cc1ccc(O)c(O)c1)C(=O)O`, the “activity change, negative = inhibition” value is -6.01% (inactive).

With `CCCCS(=N)(=O)CCC(N)C(=O)O` (centres undefined), the “activity change, negative = inhibition” value was -3.56% (inactive).

On to `CCN(CC)CCn1c(=O)c(Cc2ccc(OC)cc2)nc2ccccc21`, for which the “activity change, negative = inhibition” value is -2.81% (inactive).

For the compound `OCc1ccc(-c2nn(Cc3ccccc3)c3ccccc23)o1`, the “activity change, negative = inhibition” value is 20.8% (inactive).

Take `Nc1nc(N)c2nc(CNc3ccc(C(=O)NC(CCC(=O)O)C(=O)O)cc3)cnc2n1` (centres undefined): the “activity change, negative = inhibition” value was 13.7% (inactive).

As to `CC1=C(C(=O)O)N2C(=O)[C@@H](NC(=O)C(N)c3ccccc3)[C@H]2SC1` (some centres undefined), the “activity change, negative = inhibition” value was -2.71% (inactive).

For the compound `O=C(O)C1CCCN(CCC=C(c2ccccc2)c2ccccc2)C1` (centres undefined), the “activity change, negative = inhibition” value was 2.63% (inactive).

With `NC(=O)c1cccc(N)c1`, the “activity change, negative = inhibition” value was 13.7% (inactive).

On to `CC1CC2C3CCC4=CC(=O)C=C[C@]4(C)[C@@]3(F)[C@@H](O)C[C@]2(C)[C@@]1(O)C(=O)CO` (some centres undefined), for which the “activity change, negative = inhibition” value was 7.84% (inactive).

Regarding `NC(=O)c1ccc2[nH]ccc2c1`, the “activity change, negative = inhibition” value was -1.29% (inactive).

Turning to `COc1cc2ncnc(Nc3cccc(Cl)c3)c2cc1OC`, the “activity change, negative = inhibition” value was -16.9% (inactive).

For `CCN(CC)CC#CCOC(=O)C(O)(c1ccccc1)C1CCCCC1` (centres undefined), the “activity change, negative = inhibition” value is 13.8% (inactive).
